Bioassay records deposited in PubChem BioAssay by The Scripps Research Institute Molecular Screening Center.
This is a sample that favours compounds with a hit; in the whole collection about 1.8% have one here.
PP1 inh – blocks human PP1-alpha phosphatase, a PP5 counter-screen; P62136; purified PP1alpha, OMFP fluorescence; inhibition, % at 6.7 µM; hit rate 0.9% among 320,000; AID 2235;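 active = inhibition above the mean inhibition of all tested compounds plus 3 SD, computed separately for each screening campaign, cut at about 15% in these data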
LYPLA2 inh – blocks human lysophospholipase 2, a PME1 counter-screen. O95372. recombinant LYPLA2, FP-Rh probe fluorescence polarization. inhibition, % at 5.9 µM. hit rate 0.38% among 320,000. AID 2177;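 active = inhibition above the screen-wide mean plus 3 SD, limit set per campaign, cut at about 26% in these data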
Fam108B inh – counter-screen for RBBP9 inhibitors: inhibitors of mouse Fam108B | recombinant Fam108B, FP-Rh probe fluorescence polarization | AID 1947 | hit rate 0.33% among 300,000 | inhibition, % at 9.51 µM;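 active = inhibition above the screen mean inhibition plus 3 SD, computed separately per campaign, cut at about 18% in these data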;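 note: inhibitors lower polarization as less probe binds the enzyme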
LYPLA1 counter – counter-screen for PME1 inhibitors: inhibitors of human LYPLA1; O75608; recombinant LYPLA1, FP-Rh probe fluorescence polarization; inhibition, % at 5.9 µM; hit rate 0.16% among 320,000;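 active = inhibition above the mean of all tested compounds plus 3 SD, set per campaign, cut at about 14% in these data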;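 note: inhibitors block serine hydrolase probe labeling of LYPLA1 so polarization falls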
PP5 primary – inhibitors of human protein phosphatase 5 (PP5); AID 1987; P53041; inhibition, % at 6.7 µM; hit rate 0.18% among 320,000; purified PP5c, OMFP substrate fluorescence;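 active = inhibition above the campaign's mean inhibition across all tested compounds plus 3 SD, cut at about 9.5% in these data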
Target sequence (P53041 whole entry, looked up): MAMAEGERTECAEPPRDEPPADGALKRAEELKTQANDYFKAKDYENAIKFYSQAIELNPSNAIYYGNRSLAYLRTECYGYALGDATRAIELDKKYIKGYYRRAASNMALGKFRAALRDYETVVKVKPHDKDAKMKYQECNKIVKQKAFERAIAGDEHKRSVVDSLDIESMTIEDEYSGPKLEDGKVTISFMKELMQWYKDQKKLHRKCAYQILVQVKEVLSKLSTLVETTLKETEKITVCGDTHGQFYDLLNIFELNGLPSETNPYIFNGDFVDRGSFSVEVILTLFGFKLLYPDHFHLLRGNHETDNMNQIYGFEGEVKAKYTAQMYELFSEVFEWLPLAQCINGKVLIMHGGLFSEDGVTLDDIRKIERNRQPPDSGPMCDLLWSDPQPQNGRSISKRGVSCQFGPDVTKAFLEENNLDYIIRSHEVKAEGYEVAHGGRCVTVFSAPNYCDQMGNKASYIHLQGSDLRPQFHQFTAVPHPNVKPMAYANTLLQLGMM
PME-1 inh – blocks human protein phosphatase methylesterase 1. hit rate 0.53% among 320,000. AID 2130. inhibition, % at 5.9 µM. recombinant PME-1, FP-Rh probe fluorescence polarization. Q9Y570;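 active = inhibition above the campaign mean of all compounds plus 3 SD, cut at about 26% in these data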;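 note: competitive labeling of PME-1 active site by serine hydrolase directed probe; inhibitors block probe labeling so polarization falls and inhibition rises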
LYPLA2 conf – LYPLA2 (human) inhibition, confirmation counter-screen | shares compounds with LYPLA2 inh | recombinant LYPLA2, FP-Rh probe fluorescence polarization | inhibition, % at 5.9 µM | hit rate 72% among 1,100 | AID 2232;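 active = mean inhibition across replicates above the hit cutoff set in the primary screen, cut at about 26% in these data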;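 note: blocked labeling of the enzyme by serine hydrolase FP-Rh probe lowers polarization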
LYPLA2 gel ABPP – inhibitors of human LYPLA2; inhibition, % at 20 µM; hit rate 30% among 150; shares compounds with LYPLA2 inh; rhLYPLA2 in mouse brain proteome, gel ABPP FP-Rh;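 active = inhibition of LYPLA2 enzyme probe labeling above about 50%, limit read from the data; inactive = inhibition below that limit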;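 note: loss of FP-Rh probe labeling of the LYPLA2 gel band measured as band density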
A number is an active result.

Results for CC(C)C[C@H](NC(=O)c1nc[nH]c1C(=O)NCC(=O)OCc1ccccc1)C(=O)OCc1ccccc1 ?
PP1 inh: inactive; LYPLA2 inh: inactive; Fam108B inh: inactive; LYPLA1 counter: inactive; PP5 primary: inactive; PME-1 inh: inactive

How did CC1(C)NC(C)(C)C(O)(C(N)=O)C1=O (stereo unspecified) do in these assays?
PP1 inh: inactive; LYPLA2 inh: 27; Fam108B inh: inactive; LYPLA1 counter: inactive; PP5 primary: inactive; PME-1 inh: inactive; LYPLA2 conf: inactive

What do the screens show for `Nc1ccc(-c2cc3ccccc3oc2=O)cc1`?
PP1 inh: inactive; LYPLA2 inh: inactive; Fam108B inh: inactive; LYPLA1 counter: inactive; PP5 primary: inactive; PME-1 inh: inactive

What do the screens show for `Cc1cccc(-c2cc(C(=O)N/N=C/c3cccnc3)c3ccccc3n2)c1`?
PP1 inh: inactive; LYPLA2 inh: inactive; Fam108B inh: inactive; LYPLA1 counter: inactive; PP5 primary: inactive; PME-1 inh: inactive

Results for O=C(N/N=C/c1cccc(Oc2ccc([N+](=O)[O-])cc2[N+](=O)[O-])c1)c1cncc(Br)c1 ?
PP1 inh: inactive; LYPLA2 inh: 45; Fam108B inh: inactive; LYPLA1 counter: inactive; PP5 primary: inactive; PME-1 inh: inactive; LYPLA2 conf: 39

What do the screens show for `Cc1ccc(C(=O)N2CC(=O)Nc3ccc(F)cc3C2c2ccccc2)cc1[N+](=O)[O-]` (stereo unspecified)?
PP1 inh: inactive; LYPLA2 inh: 34.1; Fam108B inh: inactive; LYPLA1 counter: inactive; PP5 primary: inactive; PME-1 inh: inactive; LYPLA2 conf: 34.1

What do the screens show for `O=C(CCOc1ccccc1)Nc1ccccc1F`?
PP1 inh: inactive; LYPLA2 inh: inactive; Fam108B inh: inactive; LYPLA1 counter: inactive; PP5 primary: inactive; PME-1 inh: inactive

Results for CC(C)NC(=O)C(=O)Nc1cc2c3c(c1)C(C)C(=O)N3CCC2 (stereo unspecified) ?
PP1 inh: inactive; LYPLA2 inh: inactive; Fam108B inh: inactive; LYPLA1 counter: inactive; PP5 primary: inactive; PME-1 inh: inactive

What do the screens show for `Cn1cc(C(=O)N/N=C/C2=C(N3CCOCC3)C(=C\c3ccccc3)/CC2)ccc1=O`?
PP1 inh: inactive; LYPLA2 inh: inactive; Fam108B inh: inactive; LYPLA1 counter: inactive; PP5 primary: inactive; PME-1 inh: inactive

Results for Cn1c(SCC(=O)Nc2ccc3cn[nH]c3c2)nnc1-c1cccs1 ?
PP1 inh: inactive; LYPLA2 inh: 29; Fam108B inh: inactive; LYPLA1 counter: inactive; PP5 primary: inactive; PME-1 inh: inactive; LYPLA2 conf: inactive

How did CCOC(=O)C1CCCN(C(=O)c2ccc3nc(-c4cccc(OC)c4)oc3c2)C1 (stereo unspecified) do in these assays?
PP1 inh: inactive; LYPLA2 inh: 56; Fam108B inh: inactive; LYPLA1 counter: inactive; PP5 primary: inactive; PME-1 inh: inactive; LYPLA2 conf: 57

Results for CCCc1cc(=O)n2nc(N3CCC(C(=O)N4CCN(c5ccc(OC)cc5)CC4)CC3)sc2n1 ?
PP1 inh: inactive; LYPLA2 inh: 51; Fam108B inh: inactive; LYPLA1 counter: inactive; PP5 primary: inactive; PME-1 inh: inactive; LYPLA2 conf: 49

How did O=C(CSc1ccc2nnc(-c3ccccn3)n2n1)Nc1ccccc1F do in these assays?
PP1 inh: inactive; LYPLA2 inh: inactive; Fam108B inh: inactive; LYPLA1 counter: inactive; PP5 primary: inactive; PME-1 inh: inactive

Results for O=C(c1ccncc1)N1CCCC(N2CCN(c3cccc(C(F)(F)F)c3)CC2)C1 (stereo unspecified) ?
PP1 inh: inactive; LYPLA2 inh: 26; Fam108B inh: inactive; LYPLA1 counter: inactive; PP5 primary: inactive; PME-1 inh: inactive; LYPLA2 conf: 43

How did O=C(N/N=C/c1cn(-c2ccccc2)nc1-c1cc2ccccc2o1)c1ccncc1 do in these assays?
PP1 inh: inactive; LYPLA2 inh: inactive; Fam108B inh: inactive; LYPLA1 counter: inactive; PP5 primary: inactive; PME-1 inh: inactive

How did C[C@H](NC(=O)c1nc[nH]c1C(=O)NCCCCCNC(=O)OC(C)(C)C)C(=O)OC(C)(C)C do in these assays?
PP1 inh: inactive; LYPLA2 inh: inactive; Fam108B inh: inactive; LYPLA1 counter: inactive; PP5 primary: inactive; PME-1 inh: inactive

What do the screens show for `O=C(c1ccc(F)cc1)N1CCN(c2ccc([N+](=O)[O-])cc2-n2cccc2)CC1`?
PP1 inh: inactive; LYPLA2 inh: inactive; Fam108B inh: inactive; LYPLA1 counter: inactive; PP5 primary: inactive; PME-1 inh: inactive

What do the screens show for `O=C(Nc1cc(Cl)ccc1N1CCOCC1)c1cnccn1`?
PP1 inh: inactive; LYPLA2 inh: inactive; Fam108B inh: inactive; LYPLA1 counter: inactive; PP5 primary: inactive; PME-1 inh: inactive

How did CCC(C)Sc1ccc([C@H]2N[C@@](Cc3ccccc3)(C(=O)OC)[C@H]3C(=O)N(CC)C(=O)[C@@H]23)cc1OC (stereo partly specified) do in these assays?
PP1 inh: inactive; LYPLA2 inh: inactive; Fam108B inh: inactive; LYPLA1 counter: inactive; PP5 primary: inactive; PME-1 inh: inactive

Results for O=C(NNc1ccccc1[N+](=O)[O-])Nc1ccc(Cl)c(Cl)c1 ?
PP1 inh: inactive; LYPLA2 inh: 49; Fam108B inh: inactive; LYPLA1 counter: inactive; PP5 primary: inactive; PME-1 inh: inactive; LYPLA2 conf: 44

What do the screens show for `O=C(c1ccc(F)cc1)C1CCN(CCn2c(=S)[nH]c3ccccc3c2=O)CC1`?
PP1 inh: inactive; LYPLA2 inh: 26.5; Fam108B inh: inactive; LYPLA1 counter: inactive; PP5 primary: inactive; PME-1 inh: inactive; LYPLA2 conf: 28.5

What do the screens show for `Cc1ccc(C(=O)N2CC(=O)Nc3ccc(F)cc3C2c2ccc(F)cc2)cc1[N+](=O)[O-]` (stereo unspecified)?
PP1 inh: inactive; LYPLA2 inh: 33.8; Fam108B inh: inactive; LYPLA1 counter: inactive; PP5 primary: inactive; PME-1 inh: inactive; LYPLA2 conf: 29.8

Results for N#Cc1ccc(Cl)cc1NC(=O)CSc1nc2nc(-c3cccs3)cc(C(F)(F)F)c2c(=O)[nH]1 ?
PP1 inh: inactive; LYPLA2 inh: inactive; Fam108B inh: inactive; LYPLA1 counter: inactive; PP5 primary: inactive; PME-1 inh: inactive

What do the screens show for `CCCN(CC(=O)Nc1ccccc1C)C(=O)COc1ccc2c(c1)CCC2`?
PP1 inh: inactive; LYPLA2 inh: inactive; Fam108B inh: inactive; LYPLA1 counter: inactive; PP5 primary: inactive; PME-1 inh: inactive

Results for C/C(C=NNC(=O)Cn1nnc(N)n1)=C\c1ccc(C(C)C)cc1 ?
LYPLA2 gel ABPP: 69
